Test results: PubChem BioAssay AID588342 (National Center for Advancing Translational Sciences (NCATS), 2011)
The whole screen tested about 360,000 compounds, of which about 25,000 (6.9%) were called active. About 9% were inconclusive and are not listed. The full list was thinned out, with actives kept by preference. A number with no mark means an inactive call. The call rests on the fitted dose curve; in most records, active means well fitted inhibition curve with a large enough effect; inconclusive means small, poorly fitted or top-dose-only effect; inactive means flat fitted curve, though single readings scatter.

target: Luciferin 4-monooxygenase (Photinus pyralis) (UniProt P08659); experiment: qHTS profiling assay for firefly luciferase inhibitor/activator using purifed enzyme and Km concentrations of substrates (counterscreen for miR-21 project); details: purified FLuc, luminescence inhibition; series mostly up to 57.5 µM; activity change, negative = inhibition: at the top concentration; further: nearly all actives have a fitted effect of over 55% in size;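 on activity change, negative = inhibition: plate controls were vehicle for no effect and reference inhibitor for full effect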
How it was run: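 Purified P. pyralis luciferase (10nM final) with 10uM D-luciferin and 10uM ATP (Km levels) in 50mM Tris acetate pH 7.5, 10mM Mg acetate, 0.01% Tween-20, 0.05% BSA; qHTS 6-point titration, ~60 µM downward; luminescence read.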
Potency means the concentration at half of the fitted maximal effect.

Sequence of Luciferin 4-monooxygenase (Photinus pyralis) (P08659 whole entry, looked up): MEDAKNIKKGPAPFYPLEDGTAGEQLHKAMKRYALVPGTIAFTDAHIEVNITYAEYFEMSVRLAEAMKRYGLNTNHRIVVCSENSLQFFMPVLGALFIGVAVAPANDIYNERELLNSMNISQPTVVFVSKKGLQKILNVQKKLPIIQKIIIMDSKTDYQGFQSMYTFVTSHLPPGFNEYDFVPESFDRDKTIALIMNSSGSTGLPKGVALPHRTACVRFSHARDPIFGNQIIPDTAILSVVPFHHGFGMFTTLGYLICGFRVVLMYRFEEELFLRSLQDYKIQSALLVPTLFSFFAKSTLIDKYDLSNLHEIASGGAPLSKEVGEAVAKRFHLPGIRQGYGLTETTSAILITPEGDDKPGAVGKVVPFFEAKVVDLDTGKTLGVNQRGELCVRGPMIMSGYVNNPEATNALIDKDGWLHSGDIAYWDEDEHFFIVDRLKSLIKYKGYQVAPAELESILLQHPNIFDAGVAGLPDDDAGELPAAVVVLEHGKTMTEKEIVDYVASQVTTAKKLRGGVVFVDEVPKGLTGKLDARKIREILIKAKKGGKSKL

SMILES	activity change, negative = inhibition	Potency
CCn1c(=O)c2cc(C(=O)NCCc3ccc(Cl)cc3)sc2c2ccccc21	-6.83%	
CCOc1ccc(C2CC(=O)c3c([nH]c(C(=O)OCc4ccccc4)c3C)C2)cc1 (configuration not stated)	-3.69%	
CCC(=O)Nc1cccc(-c2nc3cc(C)ccc3o2)c1		2690 nM (active)
CN(C(=O)COc1ncnc2c1cnn2-c1ccccc1)C1CCCCC1	4.1%	
O=C(Nc1ccc2c(c1)CCC2)c1ccc(Br)s1		1900 nM (active)
COc1cc([N+](=O)[O-])ccc1NC(=O)CN1CCCC1	-1.25%	
COc1cccc(-c2nc3cc(C)ccc3o2)c1		757 nM (active)
O=S(=O)(NCC(c1ccco1)N1CCOCC1)c1cc(F)ccc1F (configuration not stated)	-3.23%	
CCOc1ccc(N/C=C/C(=O)c2cc(OC)c(OC)c(OC)c2)cc1		13500 nM (active)
Cc1cc(C)n2nc(CNS(=O)(=O)c3c(F)c(F)c(F)c(F)c3F)nc2n1	-0.955%	
CCc1ccnc(NC(=O)Nc2ccc(OCc3ccccc3)cc2)c1	-2.87%	
Cc1ccccc1C1=N/C(=C/c2cccnc2)C(=O)O1		8490 nM (active)
Cc1ccc(OCCCCc2c(C)n[nH]c2C)cc1	-4.93%	
Cn1c(=O)c2c(nc(NCCc3ccccc3)n2Cc2ccccc2Br)n(C)c1=O	-7.21%	
Cc1ccc(-c2nn3c(=O)cc(CN4CCN(S(=O)(=O)c5ccc(Cl)cc5)CC4)nc3s2)cc1	-1.26%	
CCn1c(=O)c(=O)n(CC)c2cc(N3CCCCC3)c(NC(=O)c3ccc(Cl)cc3)cc21	2.47%	
CCOc1ccc(NC(=O)CC(Cc2ccc(Cl)cc2)C(=O)O)cc1 (configuration not stated)	6.23%	
Clc1ccc2nc(CSc3ccccc3)cn2c1		849 nM (active)
Cn1nnnc1SCCNCc1ccc(Cl)c(Cl)c1	-6.85%	
C[N+]1(CCNC(=O)/C=N/O)CCCCC1	1.69%	
O=C(OCc1cc(=O)n2ccsc2n1)C1(c2ccc(Cl)cc2)CC1	2.5%	
N#C/C(=C1/CCCN1)c1ccccn1	0.552%	
O=C(CSc1ccc(-c2ccco2)nn1)NCc1ccc2c(c1)OCO2	-18%	

SMILES	activity change, negative = inhibition	Potency
O=C(/C=C/c1ccco1)NC(=S)Nc1ccccc1Br	-9.89%	
CCCOc1ccc(N/C=C/C(=O)C(C)(C)C)cc1		10700 nM (active)
Nn1c(SCC(=O)Nc2nccs2)nnc1-c1ccco1	1.42%	
COc1ccc2c(c1)CCc1c(C(=O)Nc3cc(C)ccc3O)noc1-2	-14.2%	
C=CCNc1scc(-c2ccccc2)[n+]1CC=C	-2.24%	
COCCn1c(SCC(=O)Nc2ccc3c(c2)CCC3)nc2ccccc2c1=O	3.78%	
CCCc1nc(NCc2ccc3c(c2)OCO3)c2nnn(Cc3ccccc3Cl)c2n1	-0.879%	
Cc1ccc(NC2=C(c3ccc(C(F)(F)F)cc3)C(=O)c3ccccc32)cc1F	-4.5%	
CN1CCN(CC(=O)Nc2sc3c(c2C#N)CCC(C(C)(C)C)C3)CC1 (configuration not stated)	2.26%	
CCn1cc(C(=O)N(C)Cc2ccccc2)c(=O)c2cc(S(=O)(=O)N3CCCCCC3)ccc21	1.79%	
COC(=O)c1c(NC(C)=O)sc(C(=O)Nc2ccccc2OC)c1C	-3.92%	
CCc1ccc(NC(=O)C2CCCN2S(=O)(=O)c2ccc3nc(-c4ccccc4)[nH]c3c2)cc1 (configuration not stated)	-18.6%	
COc1ccc(OC)c2sc(N3CCN(C(=O)C4COc5ccccc5O4)CC3)nc12 (configuration not stated)	-1.76%	
O=c1cccc(-c2ccc(Br)cc2)o1	3.87% [at 2.3 µM]	
Cc1ccc(C(=O)NCCNC(=O)c2cnccn2)cc1	-0.972%	
O=C(CC(c1cccs1)N1Cc2ccccc2C1=O)Nc1ccc(F)c(F)c1 (configuration not stated)	-1.07%	
Cc1cccc(C(=O)NCCc2nc3ccccc3n2Cc2ccccc2Cl)c1	-4.32%	
COc1cc(CN2CCC(C(N)=O)CC2)ccc1OCc1ccccc1		10700 nM (active)
CC(=O)NC(CC(=O)Nc1cccc(S(=O)(=O)N2CCCC2)c1)c1ccccc1 (configuration not stated)	-3.53%	
CN1CCN(S(=O)(=O)c2cccc(C(=O)O)c2)CC1	-0.781%	
Cc1ccc(CNC(=O)CSc2nnc3c(n2)[nH]c2ccc(F)cc23)cc1	2%	
CC(C)NS(=O)(=O)c1ccc(NC(=O)c2cccnc2)cc1	-0.0382%	
O=C(CSc1oc(-c2ccccc2)nc1S(=O)(=O)c1ccc(Br)cc1)NC1CCCCC1	-1.57%	

SMILES	activity change, negative = inhibition	Potency
Cc1cc(NC(=O)CSc2nnc(Nc3ccccc3F)s2)no1	-1.21%	
CCOC(=O)CSc1nc2ccc(C)cc2[nH]1		16900 nM (active)
Cc1ccc(NC(=S)NCc2ccccc2Cl)c(C)c1	-7.17%	
CCOC(=O)/C=c1\s/c(=C\c2ccc(C#N)cc2)c(=O)n1CC(=O)Nc1cccc(C)c1C	2.08%	
Cc1ccc(S(=O)(=O)CCC(=O)OCC(=O)N(C)C2CCS(=O)(=O)C2)cc1 (configuration not stated)	0.78%	
Cc1nc(CNS(=O)(=O)c2cccnc2)cs1	0.166%	
CCCC(=O)Nc1ccc2oc(-c3ccc(O)c(Br)c3)nc2c1		2390 nM (active)
CC1CCCC(NC(=O)c2cc(S(=O)(=O)N3CCCCC3)ccc2Cl)C1C (configuration not stated)	2.31%	
Clc1cccc(N=C2NN=C(c3ccc4c(c3)OCCO4)CS2)c1		2130 nM (active)
O=C(CNC(=O)c1ccccc1)NCC(=O)OCC(=O)c1ccccc1	-4.07%	
O=C(Nc1ccc(-c2nc3cc(NC(=O)c4ccccc4Cl)ccc3o2)cc1)c1ccccc1Cl	-2%	
Cc1nonc1C1CCCN1C(=O)c1cc(COc2cccc(C(F)(F)F)c2)on1 (configuration not stated)	-0.758%	
Cc1cccc(C)c1OC(=O)CSc1nnc(-c2ccccc2)o1	2.68%	
COc1cc(NC(=O)Cn2c(=O)n(Cc3ccco3)c(=O)c3oc4ccccc4c32)cc(OC)c1	-1.65%	
Cn1c(=O)c2c(n(Cc3ccccc3)c1=O)NC(=O)C2CC(=O)N1CCc2ccccc2C1 (configuration not stated)	0.136%	
CCOc1ccc(-c2cc3nc(C4CCN(C(=O)OC(C)(C)C)CC4)c(C(=O)Nc4cccc(CC)c4)cn3n2)cc1	-9.38%	
O=C(CSc1nnnn1C1CCCC1)N1CCCCC1		19000 nM (active)
COc1ccc(NC(=O)CSc2nccn2C2CCCC2)cc1OC	-9.33%	
C=CCn1c(C)cc(C(=O)CN2C(=O)c3ccccc3C2=O)c1C		1510 nM (active)
CCOc1ccc(NC(=O)N(CCC(C)C)C(C)c2ccco2)cc1 (configuration not stated)	-12.2%	
Cc1ccc(-n2cnc3cc(C(=O)NCCC4=CCCCC4)ccc32)cc1Cl	-7.91%	
